This is a sample that favours compounds with a hit; in the whole collection about 12% have one here.
Pf growth 96h: inhibits malaria parasite growth, 96 h; P. falciparum luciferase reporter growth, 96 h; 6.9% of 320,000 active; Potency, µM (series often up to 28.7 µM), without a hit: at the highest dose activity change, negative = inhibition, actives largely listed as inhibitors; AID 504834; also: potency is read from the fitted curve at half-maximal effect; % is scaled to controls: 0 for no effect and ±100 for the full control effect
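Erythrocytes infected with luciferase-expressing P. falciparum were dispensed at 2% hematocrit and 0.05% parasitemia (final), then incubated with compounds 96 hours at 37 C in 5% CO2. Luminescence after detection reagent addition reported growth.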
Pf growth 48h: inhibits P. falciparum growth in the first generation, 48 h. Potency, µM (top dose mostly 28.7 µM), inactives show top-dose activity change, negative = inhibition, hits mostly inhibitors. AID 504832. P. falciparum luciferase growth in erythrocytes, 48 h. 5.9% of 310,000 active; also: potency is read from the fitted curve at half-maximal effect; % is scaled to controls: 0 for no effect and ±100 for the full control effect
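Cell-based growth assay: transgenic P. falciparum expressing firefly luciferase, cultured in red cells within RPMI 1640 containing 0.5% w/v Albumax, 24 mM bicarbonate and gentamycin. A drop in luciferase activity indicates inhibition.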
SARS PLpro yeast-1: SARS-CoV PLP inhibition in yeast. S. cerevisiae expressing SARS-CoV PLpro, growth rescue. Potency, µM (titrated, usually from 32.9 µM), without a hit: top-dose activity, positive = growth rescue, hits mostly activators. 0.19% of 330,000 active; calls by dose curve; also: potency is read from the fitted curve at half-maximal effect; 0% is about no effect; nearly all actives have a fitted effect of over 55% in size
Sm TGR block: blocks Schistosoma mansoni thioredoxin glutathione reductase; Q962Y6; purified TGR, DTNB reduction, TNB absorbance 405 nm; Potency, µM (highest dose often 114 µM), for inactives: at the highest dose activity change, negative = inhibition, usual class: inhibitors; 3% of 360,000 active; AID 485364; also: potency is read from the fitted curve at half-maximal effect; % is scaled to controls: 0 for no effect and ±100 for the full control effect; nearly all actives have a fitted effect of over 60% in size
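First, TGR (20 nM dispensed) and NADPH were mixed with compound. Second, a 15 min room-temperature incubation followed. Third, further NADPH and then DTNB were added to start the reaction. Finally, TNB absorbance was monitored kinetically.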
SARS PLpro yeast-2: Validates SARS-CoV PLpro inhibitor hits in yeast; shares compounds with SARS PLpro yeast-1; yeast expressing SARS-CoV PLpro, growth phenotype rescue; calls only; 19% of 1,000 active; AID 652038; call rule not given here
Starred values were filed as active, the others as inactive; i = inactive; ? = inconclusive; / = no result given; + = active, no number; [ ] = remark or other dose. Unless noted, calls follow the shape of the dose curve; as a rule, active = well fitted curve in the direction sought with a large enough effect; inconclusive = small, poorly fitted or top-dose-only effect, or another doubt; inactive = no such curve, though single readings can be large; an effect the other way counts as inactive or inconclusive.

SMILES	Pf growth 96h	Pf growth 48h	SARS PLpro yeast-1	Sm TGR block	SARS PLpro yeast-2
CCCN(C(=O)c1ccc(N(C)S(=O)(=O)c2ccc(C)cc2)cc1)C1CCS(=O)(=O)C1 (stereo not drawn)	?	?	-0.6%	0.0%	/
NC(=O)c1ccc(Oc2ccc(Cl)c3ccccc23)c([N+](=O)[O-])c1	12.1%	12.6%	4.47µM*	-17.2%	?
CCN(C(=O)CN(C)S(=O)(=O)c1ccc2c(c1)n(C)c(=O)c(=O)n2C)c1cccc(C)c1	/	/	/	-11.2%	/
Cc1nn(C2CCS(=O)(=O)C2)c(Cl)c1/C=C/C(=O)OCC(=O)c1c[nH]c2ccccc12 (stereo not drawn)	?	?	10.8%	-2.8%	/
O=C(O)c1ccc(NCc2ccc3c(c2)OCO3)cc1	?	/	?	-26.4%	i
Cc1cccc(NC(=O)Cn2cnc3c(oc4nc5c(cc43)COC(C)(C)C5)c2=O)c1	0.0%	-0.1%	12.6µM*	-3.6%	i
COc1cc(C(c2oc(CO)cc(=O)c2O)c2oc(CO)cc(=O)c2O)cc(OC)c1OC	?	-23.6%	?	-25.6%	i
CN(Cc1ccccc1)C(=O)C1CCN(S(=O)(=O)c2ccc3c(c2)oc(=O)n3C)CC1	/	/	/	-2.2%	/
O=C(CNC(=O)c1ccco1)OC(C(=O)c1ccccc1)c1ccccc1 (stereo not drawn)	5.3%	3.6%	?	-26.1%	i
Cc1ccc(-c2nc3ccccn3c2NC(=O)c2ccco2)cc1	?	-8.1%	?	0.0%	i
CCNC(=S)NNC(=O)C1CCCCC1	25.0%	/	3.98µM*	-17.2%	i
O=C(CCCl)N1CCN(c2nc(-c3ccccc3)cs2)CC1	?	22.5%	-1.4%	-23.7%	/
Cc1ccc(CNC(=O)C2CCN(S(=O)(=O)c3cn(C)cn3)CC2)cc1	/	/	/	-7.4%	/
Cc1ccccc1N1C(=O)C2C3CC(=O)C(c4ccccc43)C2C1=O (stereo not drawn)	106.0%	43.6%	0.5%	-12.1%	/
Cc1ccc(S(=O)(=O)NCc2ccccc2)cc1C(=O)N(C)CC(=O)Nc1c(Cl)cccc1Cl	-3.1%	-12.1%	-0.7%	-0.7%	/
CCc1nnc(NC(=O)c2cnccn2)s1	/	62.1%	?	4.4%	i
COc1cc(NC(=O)CCC(=O)c2cccs2)cc(OC)c1	?	17.0%	-0.6%	6.0%	/
Cn1cccc1C(=S)N1CCOCC1	-21.1%	5.5%	1.2%	-0.4%	/
Nc1cnn(-c2ccccc2)c(=O)c1Cl	-14.4%	?	12.1%	-6.9%	/
COc1ccc(-n2c(=O)c3c4c(sc3n3c(SC(C)C)nnc23)COC(C(C)C)C4)cc1 (stereo not drawn)	/	/	/	-2.2%	/
C[n+]1cn(/N=C/c2ccccc2)c2ccccc21	13.1µM*	?	?	0.3%	i
CNC(=O)Oc1cccc(-c2cn3cc(OC(=O)NC)ccc3n2)c1	?	-77.5%	11.2µM*	-19.1%	+
CC(=O)Oc1ccc(-c2cccc(C(=O)OCC(=O)Nc3ccccc3Oc3ccccc3)c2)cc1	?	?	?	5.3%	+
CCc1cc(C(=O)N/N=C/c2ccc(O)cc2O)c2ccccc2n1	-7.7%	?	/	-12.9%	/
O=C(Nc1ccccc1)c1cccc2c(=O)c3c([nH]c12)CCCC3	/	/	/	-5.2%	/
SMILES	Pf growth 96h	Pf growth 48h	SARS PLpro yeast-1	Sm TGR block	SARS PLpro yeast-2
CCn1cc(CN2CCC(C(=O)Nc3cccc(-c4cccc(OC)c4)c3)CC2)c(C)n1	12.8%	?	?	-8.2%	i
CC(c1nnc(SCC(=O)c2c(N)n(C3CC3)c(=O)[nH]c2=O)n1-c1ccc(F)cc1)N(C)C (stereo not drawn)	?	1.3%	-1.4%	0.4%	/
CCOc1ccc(N2C(=O)CC(SC(=NC)Nc3ccc4c(c3)OCO4)C2=O)cc1 (stereo not drawn)	15.6%	/	?	-15.4%	?
COc1cccc(C(=O)NC(=S)NCc2ccco2)c1	3.7µM*	70.4%	?	?	+
COc1cc(CNCC(C)C)c(Br)cc1OCC(=O)NCc1ccccc1	?	-19.3%	?	28.2µM*	i
COc1ccc(-c2cc(=O)oc3c(C)c(OC(C)C(C)=O)ccc23)cc1 (stereo not drawn)	-26.4%	-14.1%	-1.9%	1.8%	/
Cc1onc(-c2ccccc2)c1C(=O)NC(=S)NNC(=O)c1ccccc1O	?	?	4.47µM*	-0.9%	i
CCCCNC(=O)CCCCCNS(=O)(=O)c1ccc(OC)cc1	39.7%	5.4%	?	-25.8%	i
Cc1cc(Br)cc2c1N(Cc1ccccc1OC(C)C)C(=O)C2=O	/	/	/	-1.3%	/
CCOC(=O)c1c(NC(=O)c2cc(CC)on2)sc(C)c1C	/	/	/	-2.5%	/
CN1C(=O)c2cccc3c(S(=O)(=O)Nc4cccc(C(=O)O)c4)ccc1c23	/	/	/	4.0%	/
Oc1c(C(Nc2cccc(C(F)(F)F)c2)c2cccnc2)ccc2cccnc12 (stereo not drawn)	3.7µM*	9.28µM*	?	0.708µM*	i
CC(=O)NC(c1ccc(C)cc1)c1cc(Cl)c2cccnc2c1O (stereo not drawn)	28.5%	?	?	-6.9%	+
CCc1cccc(-n2c(=O)c3cccnc3n2CC(=O)Nc2ccc(OC)c(Cl)c2)c1	/	/	/	-16.2%	/
CCCN1C/C(=C/c2ccc3c(c2)OCO3)C(=O)/C(=C/c2ccc3c(c2)OCO3)C1	1.85µM*	0.0%	14.1µM*	?	i
CN(CC(=O)Nc1ncn[nH]1)S(=O)(=O)c1ccc(Cl)cc1	5.3%	-27.1%	11.5%	-1.8%	/
CCOc1ccc(CC(=O)NCCc2csc(-c3ccc(C(F)(F)F)cc3)n2)cc1	/	/	/	4.3%	/
Cc1nc(C)c(C(=O)OCC(=O)Nc2cccc(C)c2C)s1	97.8%	31.2%	13.7%	-10.3%	/
Oc1cccc(C(Nc2nccs2)c2ccc3cccnc3c2O)c1 (stereo not drawn)	?	3.29µM*	0.447µM*	17.8µM*	+
CC(O)CC(=O)NOCc1ccccc1 (stereo not drawn)	/	/	?	/	i
CCN(CC(=O)Nc1ccc(S(=O)(=O)N2CCOCC2)cc1)Cc1ccccc1	?	?	5.9%	-0.3%	/
Cn1cccc1C(=S)N=P(C1CCCCC1)(N1CCOCC1)N1CCOCC1	8.28µM*	/	2.82µM*	-22.9%[11.4 µM]	i
Cc1[nH]n(-c2cccc3ccccc23)c(=O)c1/C=N/NC(=O)c1cccc([N+](=O)[O-])c1	46.6%	?	?	-10.5%	+
COc1cc(-c2nnc(SCc3cc(=O)oc4cc(O)c(O)cc34)o2)cc(OC)c1OC	/	?	6.31µM*	-9.5%	i
Cc1ccc(C(=O)c2oc3ccccc3c2NC(=O)c2cc(=O)c3cc(C)ccc3o2)cc1	/	/	/	1.5%	/
CC(=O)Nc1ccc(NC(=O)Cc2sc(C)nc2-c2ccc(C)cc2)cc1	?	-22.3%	?	-4.9%	i
O=C(CP(=O)(c1ccccc1)c1ccccc1)N/N=C/c1cc(Br)cc(Br)c1O	8.4%	-21.0%	2.51µM*	-31.6%	+

Screening data (PubChem BioAssay)
